From PubChem BioAssay (NCATS)
Records with an inconclusive call do not appear. Activity calls are given as the source filed them. The call rests on the fitted dose curve; in most records, active means well fitted cell-killing curve with a large enough effect; inconclusive means small, poorly fitted or top-dose-only effect, or effect the other way; inactive means no such curve, though single readings can be large or run the other way.

Experiment: Quantitative High-Throughput drug screen in 47 multiple myeloma cell lines against the NCATS MIPE library collection: KMS21BM_JCRB cell viability assay (AID 1918974)
Settings: ATP luminescence, 48 h; viability: at 45.8 µM
Outline: (§1)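 qHTS of the MIPE 4.0 collection: 500 myeloma cells/well, 48 h drug exposure at 37C in 5% CO2, then CellTiter-Glo for 5 min at room temperature before luminescence reading.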
Potency means the concentration at half of the fitted maximal effect.

Question: Which Potency does the source give for `O=C(N[C@H]1CN2CCC1CC2)c1ccc(Cl)cc1` here?
Answer: Its Potency is 37.2 µM (active).

Question: Which Potency does the source give for `COc1ccc2c(c1)CN(C)CC2c1ccc(Cl)c(Cl)c1` (centres undefined) here?
Answer: Its Potency is 4.18 µM (active).

Question: With `Cc1c(C(=O)Nc2cccc(C(F)(F)F)c2)cc(-c2ccccc2)n1CCCN1CCOCC1` as the compound, how does the Potency read?
Answer: Its Potency is 18.7 µM (active).

Question: With `C[C@@H]1CC[C@H]2[C@@H](C)C(=O)O[C@@H]3O[C@@]4(C)CC[C@H]1[C@]32OO4` as the compound, how does the Potency read?
Answer: The Potency was “inactive”.

Question: For `O=c1[nH]c2ccccc2n1C1CCN(Cc2ccc(-c3[nH]c4cc5ncnc5cc4nc3-c3ccccc3)cc2)CC1`, which Potency is on record?
Answer: The Potency was 16.6 µM (active).

Question: With `CC(C)N[C@@H]1CCn2c(=O)[nH]c3cccc(c32)[C@@H]1O` as the compound, how does the Potency read?
Answer: The Potency was 0.833 µM (active).

Question: With `CC(=O)N(C)c1cccc(-c2ccnc3c(C(=O)c4cccs4)cnn23)c1` as the compound, how does the Potency read?
Answer: Its Potency is “inactive”.

Question: Which Potency does the source give for `C[C@@H]1O[C@@H](O[C@@H]2C=C3CC[C@@H]4[C@@H](CC[C@]5(C)[C@H](c6ccc(=O)oc6)CC[C@@]45O)[C@@]3(C)CC2)[C@H](O)[C@H](O)[C@H]1O` here?
Answer: The Potency was 0.0264 µM (active).

Question: Which Potency does the source give for `O=C(Nc1ccncc1)C(=O)c1cn(Cc2ccc(Cl)cc2)c2ccccc12` here?
Answer: Its Potency is 0.0074 µM (active).

Experiment: Quantitative High-Throughput drug screen in 47 multiple myeloma cell lines against the NCATS MIPE library collection: KMS26_JCRB cell viability assay (AID 1918975); further: nearly all actives have a fitted effect of over 45% in size
Settings: KMS26 myeloma cells viability, CellTiter-Glo ATP, 48 h; series mostly up to 45.8 µM
Outline: as §1

Question: With `CC[C@@]1(O)C(=O)OCc2c1cc1n(c2=O)Cc2cc3ccccc3nc2-1` as the compound, how does the Potency read?
Answer: The Potency was 2.35 µM (active).

Question: With `COc1ccc2c(c[n+](C)c3c4cc5c(cc4ccc23)OCO5)c1OC` as the compound, how does the Potency read?
Answer: Its Potency is 3.72 µM (active).

Question: With `O=S(=O)(CC1CS1)c1ccc(Oc2ccccc2)cc1` (centres undefined) as the compound, how does the Potency read?
Answer: The Potency was 26.4 µM (active).

Question: Which Potency does the source give for `C[C@@H]1[C@H](O)[C@@H](C)C=CC=CCCC=CC=CC=CC=C[C@H](O[C@H]2O[C@@H](C)[C@H](O)[C@@H](N)[C@@H]2O)CC2O[C@](O)(C[C@@H](O)[C@H](O)CC[C@@H](O)C[C@@H](O)C[C@@H](O)CC(=O)O[C@H]1C)C[C@H](O)[C@H]2C(=O)O` here?
Answer: The Potency was “inactive”.

Question: Which Potency does the source give for `CO[C@H]1CCC(O[C@H]2C[C@H]([C@]3(C)CC[C@]4(C[C@H](O)[C@@H](C)[C@@H]([C@@H](C)C=C(C)C(=O)[C@H](C)C[C@H](C)C(=O)O)O4)O3)O[C@]3(O[C@@H]([C@H]4O[C@@](O)(CO)[C@H](C)C[C@H]4C)C[C@H]3C)[C@H]2C)O[C@H]1C` (some centres undefined) here?
Answer: The Potency was 0.372 µM (active).

Question: Which Potency does the source give for `C[C@]12CCC(=O)C(O)=C1CC[C@@H]1[C@H]3CCC(=O)[C@@]3(C)CC[C@@H]12` here?
Answer: The Potency was “inactive”.

Question: For `O=C(N[C@H]1CN2CCC1CC2)c1ccc(Cl)cc1`, which Potency is on record?
Answer: The Potency was “inactive”.

Question: For `CCNC(=O)C[C@@H]1N=C(c2ccc(Cl)cc2)c2cc(OC)ccc2-n2c(C)nnc21`, which Potency is on record?
Answer: Its Potency is 0.0935 µM (active).

Question: Which Potency does the source give for `Cc1c(C(=O)Nc2cccc(C(F)(F)F)c2)cc(-c2ccccc2)n1CCCN1CCOCC1` here?
Answer: Its Potency is 11.8 µM (active).

Question: With `CN(C)[C@@H]1C(=O)C(C(N)=O)=C(O)[C@@]2(O)C(=O)C3=C(O)c4c(O)cccc4[C@@](C)(O)[C@H]3[C@H](O)[C@@H]12` as the compound, how does the Potency read?
Answer: The Potency was “inactive”.

Question: Which Potency does the source give for `C[C@H]([C@H](O)CCC(C)(C)O)[C@H]1CC[C@@]2(O)C3=CC(=O)[C@@H]4C[C@@H](O)[C@@H](O)C[C@]4(C)[C@@H]3CC[C@]12C` here?
Answer: Its Potency is “inactive”.

Question: With `CC(=CCCC1=CCC(C2=CC(=O)OC2O)OC1O)CCC1=C(C)CCCC1(C)C` (centres undefined) as the compound, how does the Potency read?
Answer: Its Potency is “inactive”.

Question: Which Potency does the source give for `CCN(CC)C(=O)c1ccc(C2=CC3(CCNCC3)Oc3cccc(O)c32)cc1` here?
Answer: Its Potency is “inactive”.

Question: Which Potency does the source give for `CCC(=O)OC1CCC2C3CCC4=CC(=O)CC[C@@]4(C)C3CC[C@]12C` (some centres undefined) here?
Answer: The Potency was “inactive”.

Question: With `C[C@@H]1CC[C@H]2[C@@H](C)C(=O)O[C@@H]3O[C@@]4(C)CC[C@H]1[C@]32OO4` as the compound, how does the Potency read?
Answer: Its Potency is 11.8 µM (active).

Question: Which Potency does the source give for `O=c1[nH]c2ccccc2n1C1CCN(Cc2ccc(-c3[nH]c4cc5ncnc5cc4nc3-c3ccccc3)cc2)CC1` here?
Answer: The Potency was 23.5 µM (active).

Question: Which Potency does the source give for `C[C@]12COC(=O)C[C@@H]1CC[C@@H]1[C@H]2CC[C@@]2(C)[C@H]1CC[C@]2(C)O` here?
Answer: The Potency was “inactive”.

Question: For `CC(C)N[C@@H]1CCn2c(=O)[nH]c3cccc(c32)[C@@H]1O`, which Potency is on record?
Answer: The Potency was 26.4 µM (active).

Question: Which Potency does the source give for `c1ccc2c(CN3CCNCC3)cccc2c1` here?
Answer: Its Potency is “inactive”.

Question: For `CC(=O)O[C@@]12CO[C@H]1C[C@H](O)[C@@]1(C)C(=O)[C@H](O)C3=C(C)[C@@H](O)C[C@@](O)([C@@H](OC(=O)c4ccccc4)[C@@H]21)C3(C)C`, which Potency is on record?
Answer: The Potency was “inactive”.

Question: For `CC(=O)N(C)c1cccc(-c2ccnc3c(C(=O)c4cccs4)cnn23)c1`, which Potency is on record?
Answer: Its Potency is “inactive”.

Question: For `CN(C)NC(=O)CCC(=O)O`, which Potency is on record?
Answer: Its Potency is “inactive”.

Question: For `C[C@@]12OC(=O)[C@]1([C@@H](O)[C@@H]1C=CCCC1)NC(=O)[C@H]2CCCl`, which Potency is on record?
Answer: The Potency was 0.0105 µM (active).

Question: Which Potency does the source give for `COc1cc([C@@H]2c3cc4c(cc3[C@@H](O)C3COC(=O)C32)OCO4)cc(OC)c1O` (some centres undefined) here?
Answer: The Potency was 0.105 µM (active).

Question: With `CSCC[C@@H](NC(=O)[C@@H](Cc1ccccc1)NC(=O)CNC(=O)CNC(=O)[C@@H](N)Cc1ccc(O)cc1)C(=O)O` as the compound, how does the Potency read?
Answer: The Potency was “inactive”.

Question: For `C[C@@H]1O[C@@H](O[C@@H]2C=C3CC[C@@H]4[C@@H](CC[C@]5(C)[C@H](c6ccc(=O)oc6)CC[C@@]45O)[C@@]3(C)CC2)[C@H](O)[C@H](O)[C@H]1O`, which Potency is on record?
Answer: The Potency was 0.0418 µM (active).

Question: Which Potency does the source give for `O=C(Nc1ccncc1)C(=O)c1cn(Cc2ccc(Cl)cc2)c2ccccc12` here?
Answer: Its Potency is 9.35 µM (active).

Question: Which Potency does the source give for `C#C[C@]1(O)C=C[C@@H]2[C@@H]3CCC4=CC(=O)CC[C@@H]4[C@H]3CC[C@@]21CC` here?
Answer: Its Potency is “inactive”.

Question: With `COc1ccc(CC2NCCc3cc(OC)c(OC)cc32)cc1OC` (centres undefined) as the compound, how does the Potency read?
Answer: The Potency was “inactive”.

Question: For `CC=C(C)C(=O)N[C@@H](c1ccccc1)[C@@H](O)C(=O)O[C@H]1C[C@@]2(O)[C@@H](OC(=O)c3ccccc3)[C@@H]3[C@]4(OC(C)=O)CO[C@@H]4C[C@H](O)[C@@]3(C)C(=O)[C@H](OC(C)=O)C(=C1C)C2(C)C`, which Potency is on record?
Answer: The Potency was “inactive”.
